# PubChem BioAssay AID651800 (The Scripps Research Institute Molecular Screening Center, 2012)
# In all, about 360,000 compounds went through this assay and about 1,300 (0.36%) were called active. Rule as the data show it: active = inhibition above about 19%; inactive = the rest. What follows is part of a selection rich in actives, with near analogues and random picks from the rest.
# Tested on: T-cell receptor (TCR)
# Experiment: inhibitors of human TCR-CD3 interaction, primary screen, biochemical, fluorescence, TAMRA-labeled TCR probe (AID 651800);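 also: recombinant mutant TCR 2C K166C tagged with TAMRA read by polarization; 0% = receptor in buffer alone and 100% = receptor with positive control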
# Conditions: at 9.4 µM, stronger effect = higher value
row,SMILES,inhibition
1,CN(C)C(=O)N1CCN(C(=O)[C@@H](Cc2ccccc2)NC(=O)[C@H]2O[C@@H](n3ccc(N)nc3=O)[C@H](O)[C@@H]2O)CC1,-1.88% (inactive)
2,O=S1(=O)c2c(cccc2N2CCCCC2)O[C@H](COCc2ccccc2)CN1C1CC1,2.48% (inactive)
3,O=C1[C@@H](c2ccccc2)[C@@H](c2ccccc2)N1c1ccccc1,4.73% (inactive)
4,CC(=O)Nc1ccc(NC(=O)[C@@H](NC(=O)c2cccc(C)c2)C(C)C)cc1,2.27% (inactive)
5,CCOC(=O)Cn1c2c(n(-c3ccc(F)cc3)c1=O)C=C(c1ccccc1)[C@@H](C)C(C(=O)N(C)C1CCCCC1)=C2,5.23% (inactive)
6,Cn1c(=O)c(C(=O)Nc2ncccn2)c(O)c2ccccc21,3.65% (inactive)
7,COc1ccc(CNS(=O)(=O)c2cc(Br)ccc2Br)cc1,1.49% (inactive)
8,CN(C)c1ccc(N/C=C/C(=O)C(F)(F)F)cc1,20.8% (active)
9,Cc1ccc2nc(-c3ccc(CN4CCC(n5cc(-c6ccccc6)[nH]c5=O)CC4)cc3)c(-c3ccccc3)nc2c1,5.23% (inactive)
10,COC(=O)C1=C(C)N(Cc2ccc(C(F)(F)F)cc2)C(=NCc2ccccc2)NC1c1ccccc1C(F)(F)F (stereo not given),-1.22% (inactive)
11,COC(=O)[C@]12C[C@H](CC(=O)NCc3ccc(OC)c(OC)c3)C(=O)N(Cc3ccccc3)C1=C[C@H](C(C)C)O[C@@H]2C1CC1,1.22% (inactive)
12,O=C(NCc1ccccc1)[C@@H]1CCCN1C(=O)[C@H]1CCCN1C(=O)c1cccc(Cl)c1,5.36% (inactive)
13,COC(=O)[C@]12C[C@H](CC(=O)N3CCN(C(=O)C4CC4)CC3)C(=O)N(Cc3ccc4c(c3)OCO4)C1=C[C@H](C(C)(C)C)O[C@@H]2C,3.03% (inactive)
14,CCN(CC)CCCC(C)n1c2nc(=O)[nH]c(=O)c-2nc2cc(Cl)ccc21 (stereo not given),54.6% (active)
15,CC1(C)OC(=O)C2=C(CC(CCc3ccccc3)OC2c2ccc(Cl)cc2)O1 (stereo not given),0.34% (inactive)
16,CN(C)[C@@H]1C(=O)C(C(N)=O)=C(O)[C@@]2(O)C(=O)C3=C(O)c4c(O)ccc(Cl)c4[C@@H](O)[C@H]3C[C@@H]12,21.1% (active)
17,CNC(=S)NNC(=O)c1oc2nc(-c3ccccc3)cc(-c3ccco3)c2c1N,59.3% (active)
18,CNC(=S)NNC(=O)c1cccn(Cc2ccccc2)c1=O,45.4% (active)
19,COc1cccc(CC(=O)N2CCN(C(=O)C(=O)c3cccc(C(F)(F)F)c3)CC2)c1,0.68% (inactive)
20,CC(C)CNc1cccc2c1S(=O)(=O)N[C@H](CC(C)C)CO2,-1.27% (inactive)
21,Cc1ccc(-c2nn(-c3ccccc3)cc2/C=C/C(=O)Nc2cccc(S(N)(=O)=O)c2)cc1,83.6% (active)
22,O=C(Cn1cnc2ccccc21)N/N=C/c1ccco1,3.99% (inactive)
23,O=C(N/N=C/c1cc([N+](=O)[O-])ccc1O)/C(=C\c1cccs1)NC(=O)c1ccccc1,30.9% (active)
24,O=C(C(=O)N1CCC(CNS(=O)(=O)Cc2ccccc2)CC1)c1cc2ccccc2o1,-2.01% (inactive)
25,CCOC(=O)c1ccc(NC(=O)CNC(=O)c2ccco2)cc1,-5.65% (inactive)
26,Oc1ccc(N=Cc2c(O)ccc3ccccc23)cc1,44.6% (active)
27,CCN(CC(=O)Nc1ccc2c(c1)OCO2)S(=O)(=O)c1ccccc1,-7.59% (inactive)

row,SMILES,inhibition
1,CC(=O)N/N=C(\C)c1ccc(Br)cc1Br,2.37% (inactive)
2,O=C(N[C@H](C(=O)N1CCC[C@H]1C(=O)NCCc1ccccc1Cl)c1ccccc1)c1ccccc1,7.43% (inactive)
3,COC(=O)[C@]12C[C@H](CC(=O)NCc3cccc(C(F)(F)F)c3)C(=O)N(Cc3ccc4c(c3)OCO4)C1=C[C@H](COCc1ccccc1)O[C@@H]2C,0.9% (inactive)
4,COc1ccc(C(=O)NNc2cc(C)nc(NNC(=O)c3ccc(OC)cc3)n2)cc1,19.4% (active)
5,COC(=O)c1ccc(-c2c(-c3ccccc3)ncc3cc(OC)c(OC)cc23)cc1,-0.95% (inactive)
6,CCOc1ccc(-n2c(O)c(/C=N/Nc3nnc(C)c(=O)[nH]3)c3ccccc3c2=O)cc1,43.9% (active)
7,O=C(C(=O)N1CCC(CNC(=O)c2cccnc2Cl)CC1)c1cccs1,0.67% (inactive)
8,O=C(c1cc(-c2ccco2)nc2ccccc12)N(Cc1nnc(-c2ccc(Cl)cc2)o1)C1CC1,-2.45% (inactive)
9,O=C(CN1CCN(c2ccc(O)cc2)CC1)NC1CCCc2ccccc21 (stereo not given),-3.37% (inactive)
10,CCOc1c(OC)cccc1C(=O)NCC1(c2ccccc2)CCCC1,-3.45% (inactive)
11,COc1cc(/C=C(/NC(=O)c2ccccc2)C(=O)Nc2cccc(O)c2)c([N+](=O)[O-])cc1OC,-4.87% (inactive)
12,CCCCNC(=S)NNC(=O)c1cc(C)on1,11.9% (inactive)
13,O=C(NCc1ccccc1)[C@H]1CCCN1C(=O)[C@H]1CCCN1C(=O)c1cc(F)cc(F)c1,1.6% (inactive)
14,CCOC(=O)C1=C(C(=O)OCC)C2N(Cc3ccc(C#N)cc3)c3ccccc3[C@@]23C[C@@H](C(=O)OC)N(S(=O)(=O)c2ccc(F)cc2)C3=N1 (stereo not given in full),-0.94% (inactive)
15,COC(=O)C1=C(C)N(Cc2cccc(C(F)(F)F)c2)C(=NCc2ccccc2)NC1c1ccccc1C(F)(F)F (stereo not given),2.13% (inactive)
16,COc1cccc2c1C(=O)c1c(O)c3c(c(O)c1C2=O)CC(O)(C(C)=NNC(=O)c1ccc(Cl)c(Cl)c1)CC3OC1CC(N)C(O)C(C)O1 (stereo not given),158% (active)
17,C(=N/N1CCN(c2ccccc2)CC1)/c1cccs1,4.89% (inactive)
18,C[C@@H]1CN([C@H](C)CO)C(=O)CCCn2cc(nn2)CO[C@H]1CN(C)C(=O)Nc1ccc(N2CCCCC2)cc1,-4.6% (inactive)
19,CC[C@H](C)[C@H]1CNC(=O)C(=O)N1CC1CCN(CCc2ccc(OC)c(OC)c2)CC1,4.26% (inactive)
20,CNC(=S)NNC(=O)c1ccc(N(C)C)cc1,5.64% (inactive)
21,CC(=O)c1c(C)[nH]c(C(=O)COc2ccc3c(C)cc(=O)oc3c2)c1C,-7.65% (inactive)
22,C/C=C/C=C/C(=O)O,27.1% (active)
23,COC(=O)c1ccc(CN2C(=O)[C@]3(OCCC=C[C@H]3C)c3c(Br)cccc32)cc1,-2.86% (inactive)
24,Cc1cc(=O)n2[nH]c(-c3sccc3-n3c(C)ccc3C)cc2n1,-6.69% (inactive)
25,COc1cccc(NC(=O)N(C)C[C@@H]2OCc3cn(nn3)CCCC(=O)N([C@@H](C)CO)C[C@H]2C)c1,-4.37% (inactive)
26,O=[N+]([O-])c1cc(Cl)cc(/C=N/NC(=S)Nc2cc(S(=O)(=O)N3CCOCC3)ccc2Cl)c1O,41.3% (active)
27,Cc1nc(NC(=O)C(C)(C)C)sc1[N+](=O)[O-],-8.33% (inactive)

row,SMILES,inhibition
1,COc1cccc2cc(C(N)=O)/c(=N\NC(=O)c3ccccc3)oc12,6.06% (inactive)
2,CC(C)CNc1cccc2c1S(=O)(=O)N[C@H](C)CO2,0.56% (inactive)
3,CCCCCCCCN1C(=O)[C@@H](CC(=O)NCc2ccc(C)o2)C[C@@]2(C(=O)OC)C1=C[C@H](C(C)(C)C)O[C@@H]2C,1.15% (inactive)
4,COC(=O)[C@]12C[C@H](CC(=O)NCCC(C)C)C(=O)N(CCc3ccc(OC)c(OC)c3)C1=C[C@H](C(C)(C)C)O[C@@H]2C,-1.41% (inactive)
5,NNC(=O)c1oc2nc(-c3ccccc3)cc(-c3ccco3)c2c1N,16.2% (inactive)
6,CCCN1C(=O)c2[nH]nc(-c3ccccc3)c2C1c1ccccc1 (stereo not given),1.37% (inactive)
7,COc1ccccc1N(CC(=O)Nc1c(C)n(C)n(-c2ccccc2)c1=O)S(=O)(=O)c1ccccc1,3.09% (inactive)
8,CC(=O)C1=C(C)N(Cc2ccc(Cl)cc2)C(=S)NC1c1ccc(F)cc1 (stereo not given),3.88% (inactive)
9,CCOC(=O)N1CCN(C(=O)C[C@H]2C[C@@]3(C(=O)OC)C(=C[C@H](C4CCCC4)O[C@@H]3C)N(Cc3ccccc3)C2=O)CC1,8.81% (inactive)
10,C=C1c2c(Cl)ccc(O)c2C(O)=C2C(=O)[C@]3(O)C(O)=C(C(N)=O)C(=O)[C@@H](N(C)C)[C@@H]3[C@@H](O)C12 (stereo not given in full),33.5% (active)
11,CCN(C(=O)Nc1cccc2ccccc12)c1ccccc1,66.9% (active)
12,Cc1cc(NCCc2c[nH]c3ccccc23)ccc1Oc1cccnc1,-1.7% (inactive)
13,CCOC(=O)/C=C/c1ccccc1O,0.35% (inactive)
14,COC(=O)Cc1nnn2c1[C@H](C)[C@H](c1ccccc1[N+](=O)[O-])OCC2,1.45% (inactive)
15,O=C(NCC1CCCO1)C(C(=O)c1ccccc1)n1cc(Cl)ccc1=O (stereo not given),4.24% (inactive)
16,COCCNC(=O)COc1ccc(N(C)S(=O)(=O)c2ccc3ccccc3c2)cc1,-0.41% (inactive)
17,CC(C)(C)C(=O)Nc1ccc(C(=O)N/N=C/c2ccccc2OC(=O)c2ccc(Cl)cc2Cl)cc1,33.2% (active)
18,CN1C(=O)C(Br)(Br)CC1c1cccnc1 (stereo not given),-8.3% (inactive)
19,COc1cc(OC)cc(C(=O)NCCSCc2ccco2)c1,2.08% (inactive)
20,COc1ccc(S(=O)(=O)Nc2ccc3c(c2)C(=O)N([C@H](C)CO)C[C@H](C)[C@@H](CN(C)C)OCCCC[C@H](C)O3)cc1,-1.68% (inactive)
21,COc1ccc(SSc2ccc(OC)cc2C(=O)O)c(C(=O)O)c1,5.64% (inactive)
22,COc1cc(OC)cc(C(=O)N[C@H](C(=O)Nc2nc3ccccc3[nH]2)C(C)C)c1,-1.15% (inactive)
23,COc1ccc(NS(=O)(=O)c2cc(NC(=O)/C=C/c3cc(OC)c(OC)c(OC)c3)ccc2N2CCCCC2)cc1,22.8% (active)
24,Cc1cccc(C(=O)Nc2ccc3c(c2)C(=O)N(CC(C)C)C3=O)c1,-1.41% (inactive)
25,COc1ccc2c(-c3ccccc3)cc(SCC(=O)N(C)C3CCS(=O)(=O)C3)nc2c1 (stereo not given),1.46% (inactive)
26,Cc1ccccc1C(=O)N[C@H](C(=O)N1CCC[C@H]1C(=O)NCc1ccccc1)C(C)C,2.94% (inactive)
